# Laboratory results from PubChem BioAssay (NCI).
# This is part of a sample that, as a whole, favours compounds with a hit. Of some 79,000 tested, about 15% had one in any assay. A number with no mark means an inactive call. Rule as the data show it: active = growth inhibition above about 70%; inactive = the rest.
# Test: NCI Yeast Anticancer Drug Screen. Data for the rad50 strain (AID 155);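 also: 0% = growth of vehicle-only cultures of the same strain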
# Details: S. cerevisiae rad50 strain growth inhibition; at 50.0 µM; active compounds read high
# Method in brief: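 DNA repair mutant yeast, compound exposure, growth read-out; inhibition is taken relative to vehicle.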
row,SMILES,growth inhibition [%]
1,c1ccc2scnc2c1,21.2
2,CN(C)S(=O)(=O)C(C(=O)Nc1ccccc1)c1ccccc1 (stereo not drawn),-1.15
3,N#CCCn1nc(SC2CCCCC2)c(=O)[nH]c1=O,-4.05
4,CCOc1ccc(/C=C(\NC(=O)c2ccccc2)C(=O)Nc2ccccc2)cc1OC,4.8
5,COc1ccc2nc(-c3ccc(F)cc3)cc(C(=O)O)c2c1,-4.6
6,CC(=O)SC12CCCN1C(=O)C1(SC(C)=O)CCCN1C2=O (stereo not drawn),40.5
7,O=C(C[n+]1ccncc1)c1cccc([N+](=O)[O-])c1,0.5
8,N#CC(C#N)=C(O)/C(=C/c1ccc(Cl)cc1Cl)NC(=O)c1ccccc1,9.4
9,NC(Cc1cccc2ccccc12)C(=O)O (stereo not drawn),14.3
10,O=C(NC(=O)c1ccccc1Cl)Nc1ccc(C(O)(C(F)(F)F)C(F)(F)F)cc1,53.8
11,CCOC(=O)C(CCCOC1CCCCO1)(C(=O)OCC)c1ccccc1 (stereo not drawn),21.4
12,C(=Nc1ccc2c(c1)Cc1ccccc1-2)c1ccccn1,61.8
13,OCCCc1nc2ccccc2[nH]1,-10.3
14,CCN(CC)c1ccc(NCC(O)c2cc(Cl)ccc2OC)cc1 (stereo not drawn),-11.8
15,O=C1C=C(Cl)C(=O)O1,8.85
16,CCN(CC)CCCC(C)Nc1nccc(/C=C/c2ccc(Cl)cc2)n1 (stereo not drawn),9.9
17,CC(Oc1ccccc1)C(O)(c1ccc(N(C)C)cc1)c1ccc(N(C)C)cc1 (stereo not drawn),3.3
18,CCO/C(O)=C(/C#N)C(=O)NC1=NCCCCC1,6.15
